Measurements published in PubChem BioAssay (NCATS).
Records with an inconclusive call do not appear. Unmarked numbers belong to inactive results. Active and inactive are the calls of the source. Calls come from the whole dose curve; as a rule, active = well fitted inhibition curve with a large enough effect; inconclusive = small, poorly fitted or top-dose-only effect, or effect the other way; inactive = no such curve, though single readings can be large or run the other way.

Test: High Content Imaging Cell-Based qHTS for Inhibitors of the mTORC1 Signaling Pathway in MEF Cells (AID 2667);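 for activity change, negative = inhibition: Tsc2-/- p53-/- MEFs stably re-expressing wild-type Tsc2 exposed 24 h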
Details: series mostly up to 38.3 µM; activity change, negative = inhibition: at the top concentration
Source text: NIH Molecular Libraries Probe Production Centers Network [MLPCN]
NIH Chemical Genomics Center [NCGC]
Assay Submitter (PI): Blenis, John; Hoffman, Greg; Harvard University
NCGC Assay Overview: The mammalian target of rapamycin (mTOR) is an intracellular serine/threonine kinase Aberrant regulation of mTOR signaling plays a causative role in a number of human diseases, including cancer, benign tumors such as lymphangioleiomyomatosis (LAM) and Tuberous Sclerosis Complex (TSC), and metabolic diseases such as diabetes and obesity. This project aims to identify inhibitors of ribosomal protein S6 (rpS6) phosphorylation. The phosphorylation of rpS6 is a key event downstream of mTOR activation. The assay uses a phospho-specific antibody of phospho-rpS6 to detect inhibitors of mTOR activation. Mutations in the Tsc1 and Tsc2 genes are the underlying genetic lesions responsible for TSC, causing constitutive activation of the mTORC1 pathway and leading to profound effects on cell metabolism. Aberrant metabolism in cancer has recently received significant attention as a target to develop therapeutic agents in the treatment of cancer.1 As Tsc2-/- cells have lost the ability to respond to energy and growth factor deprivation, these cells are unable to properly down regulate cellular biosynthetic processes in response to metabolic stress, and are thus extremely sensitive to glucose deprivation-induced death.2 A central goal of this project is to explore the unique cell survival and metabolic properties of cells with Tsc1 or Tsc2 by screening for compounds that selectively target the Tsc2-/- MEFs by screening both Tsc2-/- and WT MEF cell lines. We hope to better understand these aspects of TSC physiology in order to exploit them for therapeutic benefit.
NCGC IN Cell Assay Protocol:
For quantitative high throughput analysis of mTORC1 signaling, we developed a cell-based assay for immuno-fluorescence based detection of rpS6 phosphorylation on the Acumen Explorer that will be used a platform for the primary small molecule screen. Mouse embryonic fibroblasts (MEFs) are cultured in 1536-well plates using DMEM + 10% FBS. Twenty-four hrs after plating, test compounds (solubilized in DMSO) are delivered and incubated with the cells for 24 hrs at 37 degree Celsius. Following the incubation, media with compound is aspirated and the cells are fixed in 4% paraformaldehyde (PFA) containing PBS + 0.2% TX-100. Next, PFA is aspirated, cells are washed two times with PBS plus 0.2% TX-100 and the cells are blocked for 1 hr at room temperature (blocking buffer: LiCOR Blocking Buffer plus 0.2% TX-100). This is followed by aspiration and staining with Alexa-488 conjugated-phospho-rpS6 Ser235/236 antibody for 2 hours at room temperature (Cell Signaling Technology # 4803, 1:50 dilution in blocking buffer). Cells are washed two times with PBS plus 0.2% TX-100, and stained with 10 uM propidium iodide (PI) for 20-25 minutes for cell number measurement (1:500 dilution of Hoescht staining is also added for IN Cell imaging). Active wells which are selected (based on Acumen results) are imaged on the IN Cell 1000 (GE Healthcare) using the D360/40X and HQ480/40X excitation filters for the Hoechst and Alexa-488 cytoplasmic stains, respectively. The fluorescence emission filters used were HQ460/40M and HQ535/50M for the Hoechst and Alexa-488 cytoplasmic stains, respectively. The normalized phospho-S6 staining is calculated as the ratio of […] for the single concentration rapamycin control ([…] nM) and DMSO columns. […] Inhibition of the pathway is defined based on the normalized phospho-S6 intensity in rapamycin treated cells. Each treatment is reported as the % positive cells in the well, where thresholds are defined by selecting wells with the highest and lowest signal and differentiating between the % non-active and % active populations. […]
Potency is the fitted concentration of half-maximal effect.

Row | SMILES | activity change, negative = inhibition | Potency
1 | CC(C)(C(=O)O)c1ccc(C(O)CCCN2CCC(C(O)(c3ccccc3)c3ccccc3)CC2)cc1 (centres undefined) | -100% | 
2 | O=C1N=C(O)CN1/N=C/c1ccc(-c2ccc([N+](=O)[O-])cc2)o1 | -100% | 
3 | CNCCCC1c2ccccc2C=Cc2ccccc21 | -100% | 
4 | CCCn1cnc2c1c(=O)n(CCCCC(C)=O)c(=O)n2C | -100% | 
5 | CC(C)NC[C@H](O)c1ccc(O)c(O)c1 |  | inactive
6 | NC(=O)c1ncn([C@@H]2O[C@H](CO)[C@@H](O)[C@H]2O)n1 | -100% | 
7 | N=c1c[n+](N2CCOCC2)[n-]o1 | -100% | 
8 | NC(N)=NCCC[C@H](N)C(=O)O | -100% | 
9 | CCN(CC)CCNC(=O)c1cc(Cl)c(N)cc1OC | -100% | 
10 | Nc1ncnc2c1ncn2[C@@H]1O[C@H](CO)[C@@H](O)[C@H]1O | -100% | 
11 | CSc1ccc2c(c1)C(N1CCN(C)CC1)Cc1ccccc1S2 (centres undefined) | -100% | 
12 | Nc1cc(=O)[nH]c(N)n1 | -100% | 
13 | CCN(CC)C(C)CN1c2ccccc2Sc2ccccc21 (centres undefined) | -100% | 
14 | CCN(CC)CCOC(=O)C1(C2CCCCC2)CCCCC1 | -100% | 
15 | COc1ccc(Cl)cc1C(=O)NCCc1ccc(S(=O)(=O)NC(=O)NC2CCCCC2)cc1 | -100% | 
16 | CC1=C(CC(=O)O)c2cc(F)ccc2/C1=C\c1ccc(S(C)(=O)=O)cc1 | -100% | 
17 | C[C@](N)(Cc1ccc(O)cc1)C(=O)O | -100% | 
18 | CC(CN(C)C)CN1c2ccccc2CCc2ccccc21 (centres undefined) | -100% | 
19 | CSc1ccc2c(c1)N(CCC1CCCCN1C)c1ccccc1S2 (centres undefined) | -100% | 
20 | CC1=C(/C=C/C(C)=C/C=C/C(C)=C/C(=O)O)C(C)(C)CCC1 | -100% | 

Row | SMILES | activity change, negative = inhibition | Potency
21 | CCN(CC)CCCC(C)Nc1c2ccc(Cl)cc2nc2ccc(OC)cc12 (centres undefined) |  | 14.7 µM (active)
22 | C#CCN(C)Cc1ccccc1 | -100% | 
23 | COC(=O)C1=C(C)NC(C)=C(C(=O)OC)C1c1ccccc1[N+](=O)[O-] | -100% | 
24 | C[C@]12C[C@H](O)[C@H]3[C@@H](CCC4=CC(=O)CC[C@@]43C)[C@@H]1CC[C@@H]2C(=O)CO | -100% | 
25 | CNCC(O)c1ccc(O)c(O)c1 (centres undefined) | -100% | 
26 | CC[C@H]1CN2CCc3cc(OC)c(OC)cc3[C@@H]2C[C@@H]1C[C@H]1NCCc2cc(OC)c(OC)cc21 | -14.8% | 
27 | CNC(=O)Oc1ccc2c(c1)[C@]1(C)CCN(C)[C@@H]1N2C | -100% | 
28 | C=Cc1c(C)c2cc3[nH]c(cc4nc(cc5nc(cc1[nH]2)C(C)=C5CCC(=O)O)C(CCC(=O)O)=C4C)c(C)c3C=C | -100% | 
29 | CC(=O)OCC(=O)[C@@]1(O)CC[C@H]2[C@@H]3CCC4=CC(=O)CC[C@]4(C)[C@H]3C(=O)C[C@@]21C | -100% | 
30 | CC1=C(CC(=O)O)c2cc(F)ccc2/C1=C\c1ccc(S(C)=O)cc1 (centres undefined) | -100% | 
31 | NC1CCN(c2cccc(Cl)n2)CC1 | -100% | 
32 | CN(C)CCOC(C)(c1ccccc1)c1ccccn1 (centres undefined) | -100% | 
33 | CC(C)(C)[C@]1(O)CCN2C[C@H]3c4ccccc4CCc4cccc(c43)[C@@H]2C1 | -79.1% | 
34 | CCCCCCCCCCCCCCCC(=O)NCCO | -100% | 
35 | C[C@]12CC[C@@H]3c4ccc(O)cc4CC[C@H]3[C@@H]1CCC2=O | -100% | 
36 | COCCOC(=O)C1=C(C)NC(C)=C(C(=O)OC/C=C/c2ccccc2)C1c1cccc([N+](=O)[O-])c1 (centres undefined) | -100% | 
37 | CC(C)(C)c1onc(OCP(=O)(O)O)c1CC(N)C(=O)O (centres undefined) |  | inactive
38 | CC(C)C(=O)c1c(C(C)C)nn2ccccc12 | -100% | 
39 | CN(C)CC[C@@H](c1ccc(Cl)cc1)c1ccccn1 | -100% | 
